Measurements as given in PubChem BioAssay.
Potency and affinity values are given separately. Inconclusive results are not listed. Activity calls are given as the source filed them.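 Rule for the calls, unless noted: active = fitted dose curve reaches 40% lysis signal rise at or below the highest valid concentration tested for that sample; inconclusive = flat fit between 30% and 70%, or poor curve fit; inactive = signal falls, stays flat within 30%, or no crossing.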

Experiment: fungal growth arrest, C. neoformans – Alamar Blue, cherry-picks, dose response (AID 686998;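 active = falling signal with fitted half-maximal potency no higher than twice the top valid tested dose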)
Settings: Cryptococcus neoformans growth, 24 h; series mostly up to 35 µM; activity change, negative = inhibition: at the top concentration

Activity change, negative = inhibition, inactive:
COCC(=O)N(C)C[C@@H]1Oc2ncc(C#CCC3CCCC3)cc2C(=O)N([C@@H](C)CO)C[C@H]1C -16.6%, C[C@H](CO)N1C[C@H](C)[C@H](CN(C)Cc2ccncc2)Oc2ccc(NC(=O)CCC(F)(F)F)cc2C1=O -11.4%, Cc1ccc(C)c(NC(=O)C2CCCN2C(=O)NC2CCCCC2)c1 (centres undefined) -34.6%, CO[C@H](CN(C)Cc1cc(F)ccc1F)[C@@H](C)CN([C@@H](C)CO)S(=O)(=O)c1ccc(F)cc1 -0.991%, CC(=O)NC[C@H]1[C@@H](c2ccc(C3=CCCC3)cc2)[C@@H](CO)N1C(=O)NC(C)C -17.4%, C[C@H](CO)N1C[C@H](C)[C@H](CN(C)S(=O)(=O)c2ccccc2)Oc2ccc(NS(=O)(=O)c3ccc(F)cc3)cc2C1=O -13.5%, CCOc1cc(/C=N/NC(=O)CCCC(=O)NC2CCCCC2)ccc1O -29.8%, CN1C(=O)N[C@@H]2c3ccccc3O[C@@]1(C)[C@@H]2COC(=O)c1ccccc1 -25.3%, CCS(=O)(=O)N1CCCCN2[C@H](C1)[C@@H](c1ccc(-c3ccc(C#N)cc3)cc1)[C@@H]2CO -19.6%, CO[C@H]1CN(C)C(=O)c2cc(NC(=O)c3ccccc3F)ccc2OC[C@H](C)N(C(C)=O)C[C@H]1C -33.5%, COc1ccc(NC(=O)N(C)C[C@H]2OCCCC[C@@H](C)Oc3ccc(NC(=O)c4ccccc4)cc3C(=O)N([C@@H](C)CO)C[C@H]2C)cc1 -27.1%, Cc1ccc(N(CC(N)=O)S(=O)(=O)c2ccc(F)cc2)cc1 -24.4% [at 38 µM], O=C(CSc1ncnc2c1cnn2-c1ccccc1Cl)N1CCN(C(=O)c2ccco2)CC1 -10.4%, C[C@@H](NC(=O)C[C@H]1CC[C@@H](NC(=O)Cc2ccccn2)[C@@H](CO)O1)c1ccccc1 3.85%

Experiment: C. neoformans lysis by adenylate kinase leakage – AK release luminescence, cherry-picks, dose response (AID 687000);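 note: luminescent detection of adenylate kinase leaking from lysed yeast; 0% = median neutral control signal and 100% = double that signal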
Settings: 4 h, 100% = twice the neutral-control signal; series mostly up to 15 µM; lysis activity: at the top concentration

Lysis activity, inactive:
C[C@H]1CN([C@@H](C)CO)C(=O)c2cc(NS(=O)(=O)c3ccc(F)cc3)ccc2O[C@@H]1CN(C)S(=O)(=O)c1ccccc1 -6.18%, Cc1noc(C)c1S(=O)(=O)Nc1ccc2c(c1)C(=O)N([C@H](C)CO)C[C@@H](C)[C@H](CN(C)Cc1ccccc1)OCCCC[C@H](C)O2 -3.1%, CC(C)NC(=O)N(C)C[C@@H]1OCCCC[C@@H](C)Oc2ccc(NC(=O)c3ccccc3)cc2C(=O)N([C@H](C)CO)C[C@H]1C 25%, CCS(=O)(=O)NCC[C@@H]1CC[C@@H](NS(=O)(=O)c2cccc(F)c2)[C@@H](CO)O1 -3.02%, O=C(C[C@H]1C=C[C@H](NC(=O)C2CCC2)[C@@H](CO)O1)NC1CCC1 9.85%, CCCNC(=O)Nc1ccc2c(c1)C(=O)N(C)C[C@H](OC)[C@@H](C)CN(Cc1cccnc1)[C@H](C)CO2 -5.63%, Cc1cccc(C)c1NC(=O)C(C)N1CCCC1 (centres undefined) -22.7%, O=C(NC(=S)Nc1ccc(CN2CCOCC2)cc1)c1ccc([N+](=O)[O-])cc1 -3.36%, CO[C@@H]1CN(C)C(=O)c2cc(NC(=O)C3CC3)ccc2OC[C@H](C)N(C(=O)c2ccncc2)C[C@H]1C -6.21%, O=C(CSc1ncnc2c1cnn2-c1ccccc1)NC1CCS(=O)(=O)C1 (centres undefined) 2.45%, Cc1cc(C(=O)NC(=S)Nc2ccccc2N2CCCC2)ccc1[N+](=O)[O-] 4.06%, COc1ccc(NC(=O)N(C)C[C@H]2OCCCC[C@@H](C)Oc3ccc(N(C)C)cc3C(=O)N([C@H](C)CO)C[C@H]2C)cc1 -6.69%, CC=Cc1ccc2n(c1=O)C[C@H]1[C@H](CO)[C@@H](C(=O)NCc3ccc4c(c3)OCO4)[C@@H]2N1C(=O)C1CC1 (mixture of isomers) 3.66%, CCC(=O)N1[C@@H]2Cn3c(ccc(C4=CCCCC4)c3=O)[C@H]1[C@@H](C(=O)N[C@H](C)c1ccccc1)[C@@H]2CO -6.47%, CCC(=O)N[C@@H]1C=C[C@H](CC(=O)NCC2CCCCC2)O[C@H]1CO 3.06%, O=C(CSc1ncnc2c1cnn2-c1ccc(Cl)cc1)NCc1ccc2c(c1)OCO2 4.33%, CO[C@H]1CN(C)C(=O)c2ccc(NC(=O)C3CC3)cc2OC[C@@H](C)N(Cc2ccc(F)cc2)C[C@@H]1C 3.44%, C[C@@H]1CN([C@@H](C)CO)C(=O)c2cc(C3=CCCCC3)cnc2O[C@H]1CN(C)C(=O)Cc1cccnc1 -9.05%, CN(C)C(=O)c1ccc(-c2ccc([C@H]3[C@H]4CN(CCC(F)(F)F)CCCCN4[C@H]3CO)cc2)cc1 -4.21%, CC(C)NC(=O)N(C)C[C@@H]1OCCCC[C@H](C)Oc2ccc(NC(=O)Cc3ccccc3)cc2C(=O)N([C@H](C)CO)C[C@H]1C 7.99%
